To fix the notation:
B1: PhoQ; a variant is named by its letters at X, in order, P23837 (parent)
chain: MKKLLRLFFPLSLRVRFLLATAAVVLVLSLAYGMVALIGYSVSFDKTTFRLLRGESNLFYTLAKWENNKLHVELPENIDKQSPTMTLIYDENGQLLWAQRDVPWLMKMIQPDWLKSNGFHEIEADVNDTSLLLSGDHSIQQQLQEVREDDDDAEMTHSVAVNVYPATSRMPKLTIVVVDTIPVELKSSYMVWSWFIYVLSANLLLVIPLLWVAAWWSLRPIEALAKEVRELEEHNRELLNPATTRELTSLVRNLNRLLKSERERYDKYRTTLTDLTHSLKTPLXXLQXXLRSLRSEKMSVSDAEPVMLEQISRISQQIGYYLHRASMRGGTLLSRELHPVAPLLDNLTSALNKVYQRKGVNISLDISPEISFVGEQNDFVEVMGNVLDNACKYCLEFVEISARQTDEHLYIVVEDDGPGIPLSKREVIFDRGQRVDTLRPGQGVGLAVAREITEQYEGKIVAGESMLGGARMEVIFGRQHSAPKDE

Over roughly 140,000 sequences, “enrichment ratio after two sorts for PhoP signalling” has its median near 0; the highest 2% begin near 11. This excerpt belongs to a sample that is enriched for the highest values.

Variants of B1 are the subject of this assay. Briefly: enrichment ratio after two sorts for PhoP signalling (ratio (wild type AVST 3.29)); higher = more functional. Conditions: with PhoP (E. coli).
In the case of MDVN, the enrichment ratio is at most 0.25.

For FYFS, the enrichment ratio was at most 0.25.

On to KVID, for which the enrichment ratio was at most 0.25.

On to GEKS, for which the enrichment ratio is at most 0.25.

In the case of MTIG, the enrichment ratio is at most 0.25.

As to NDGW, the enrichment ratio was at most 0.25.

Take SKVW: the enrichment ratio was at most 0.25.

For AVWN, the enrichment ratio was at most 0.25.

In the case of AVTK, the enrichment ratio is 17.9.

On to AVNL, for which the enrichment ratio was at most 0.25.

Take AVFW: the enrichment ratio is at most 0.25.

For the variant AVMN, the enrichment ratio amounted to 18.8.

For the variant AVRW, the enrichment ratio is at most 0.25.

As to AVPA, the enrichment ratio is at most 0.25.

AVPI: the enrichment ratio worked out at 2.35.

Take AVTW: the enrichment ratio is 43.5.

With NVAW, the enrichment ratio is at most 0.25.

Take AKAW: the enrichment ratio is at most 0.25.

Consider AVAW, for which the enrichment ratio turned out to be 22.5.

As for LTGM, the enrichment ratio is at most 0.25.

Take MQNP: the enrichment ratio was at most 0.25.

Turning to KLMC, the enrichment ratio is at most 0.25.

On to LHAE, for which the enrichment ratio was at most 0.25.

For DSVM, the enrichment ratio is at most 0.25.

KHEF: the enrichment ratio is at most 0.25.

As for FSFL, the enrichment ratio was 1.26.

With WYFI, the enrichment ratio is at most 0.25.

Turning to EMFN, the enrichment ratio was at most 0.25.

TEHM: the enrichment ratio came out at 58.9.

With TGHM, the enrichment ratio was found to be 4.7.

For the variant SEHM, the enrichment ratio was found to be 23.7.

As to QEHM, the enrichment ratio worked out at 10.7.

As to YYHM, the enrichment ratio was at most 0.25.

As for KYHM, the enrichment ratio was at most 0.25.

For EAYE, the enrichment ratio is at most 0.25.

Consider GGYY, for which the enrichment ratio was at most 0.25.

In the case of AIAM, the enrichment ratio turned out to be 6.08.

For the variant AKAM, the enrichment ratio worked out at 13.1.

Consider ANIM, for which the enrichment ratio amounted to 4.25.

In the case of ANAM, the enrichment ratio turned out to be 32.2.

As to ALWM, the enrichment ratio is at most 0.25.

In the case of ALAM, the enrichment ratio is 12.2.

Take TLAM: the enrichment ratio came to 3.04.

In the case of ADAM, the enrichment ratio was 3.24.

For the variant AAAM, the enrichment ratio is 10.1.

Regarding IDWP, the enrichment ratio is at most 0.25.

In the case of HREC, the enrichment ratio was at most 0.25.

Regarding GNSH, the enrichment ratio turned out to be 1.23.

On to IQIR, for which the enrichment ratio is at most 0.25.

DTPS: the enrichment ratio is at most 0.25.

Take GPWS: the enrichment ratio is at most 0.25.

As to ESVV, the enrichment ratio was at most 0.25.

In the case of CSLY, the enrichment ratio is 0.296.

Consider CSLT, for which the enrichment ratio worked out at 11.7.

Consider CSLP, for which the enrichment ratio is at most 0.25.

On to CSFT, for which the enrichment ratio was at most 0.25.

As for CSLS, the enrichment ratio was found to be 21.9.

For CSLA, the enrichment ratio was found to be 2.15.

As for NPIK, the enrichment ratio was at most 0.25.

For DVWP, the enrichment ratio was at most 0.25.

In the case of DDAS, the enrichment ratio was at most 0.25.

On to MKAH, for which the enrichment ratio was at most 0.25.

On to SFAH, for which the enrichment ratio is at most 0.25.

Take MCAH: the enrichment ratio was found to be 2.04.

For QEAH, the enrichment ratio is at most 0.25.

As for GVAH, the enrichment ratio was 0.601.

Turning to MVAH, the enrichment ratio was determined as 12.3.

Turning to HPAH, the enrichment ratio was at most 0.25.

Turning to SEAH, the enrichment ratio stood at 31.6.

NEAH: the enrichment ratio is at most 0.25.

On to MVTH, for which the enrichment ratio amounted to 2.25.

Turning to TEAH, the enrichment ratio stood at 40.

On to MEAH, for which the enrichment ratio came out at 28.9.

In the case of YETW, the enrichment ratio was at most 0.25.

Take REHR: the enrichment ratio is at most 0.25.

VKCV: the enrichment ratio is at most 0.25.

For MGTW, the enrichment ratio was at most 0.25.

For FNVE, the enrichment ratio is at most 0.25.

NWYH: the enrichment ratio was at most 0.25.

Consider HLAW, for which the enrichment ratio was at most 0.25.

As to VCYP, the enrichment ratio is at most 0.25.

Regarding MRAI, the enrichment ratio was at most 0.25.

With TEFK, the enrichment ratio is 1.68.

As to MPLG, the enrichment ratio was at most 0.25.

In the case of TELG, the enrichment ratio turned out to be 27.4.

Take HYLG: the enrichment ratio is at most 0.25.

Consider MFLG, for which the enrichment ratio turned out to be 0.27.

As to NELG, the enrichment ratio is 2.34.

As for HPLG, the enrichment ratio is at most 0.25.

Regarding HELG, the enrichment ratio amounted to 12.3.

Take HELA: the enrichment ratio was at most 0.25.

Regarding MELG, the enrichment ratio worked out at 22.3.

Source of the values: a collection of fitness landscapes (doi:10.1126/science.1257360).
